# Test results from ChEMBL document CHEMBL1961873, “Compounds: GSK PKIS; Assays: Nanosyn kinase panel” (2012).
# Key:
# [1] = molecular target: T1, Tyrosine-protein kinase ITK/TSK (Homo sapiens) (UniProt Q08881); settings: at 1 µM;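 also: values are mean percent inhibition of ITK from the GSK PKIS screen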
# T1 sequence (whole entry): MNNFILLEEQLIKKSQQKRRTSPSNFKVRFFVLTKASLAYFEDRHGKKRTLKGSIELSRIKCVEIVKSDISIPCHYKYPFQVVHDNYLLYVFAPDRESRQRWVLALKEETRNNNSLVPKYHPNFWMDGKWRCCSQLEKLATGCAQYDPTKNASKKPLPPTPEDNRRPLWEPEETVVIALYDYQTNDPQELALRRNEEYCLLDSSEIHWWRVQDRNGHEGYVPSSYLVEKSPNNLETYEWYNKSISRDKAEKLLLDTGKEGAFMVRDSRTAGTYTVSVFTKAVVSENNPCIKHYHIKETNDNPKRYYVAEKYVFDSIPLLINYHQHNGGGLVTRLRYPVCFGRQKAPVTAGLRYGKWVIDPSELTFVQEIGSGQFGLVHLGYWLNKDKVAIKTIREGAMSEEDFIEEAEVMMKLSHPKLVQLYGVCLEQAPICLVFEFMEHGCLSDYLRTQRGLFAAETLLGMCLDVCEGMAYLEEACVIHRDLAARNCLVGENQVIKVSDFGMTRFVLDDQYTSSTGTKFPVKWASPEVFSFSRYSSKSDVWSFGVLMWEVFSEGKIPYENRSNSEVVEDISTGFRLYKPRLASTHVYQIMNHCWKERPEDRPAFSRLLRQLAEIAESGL
# [2] = molecular target: Tyrosine-protein kinase JAK1 (Homo sapiens) (UniProt P23458); settings: at 0.1 µM
# Chain of Tyrosine-protein kinase JAK1 (Homo sapiens) (P23458 whole entry): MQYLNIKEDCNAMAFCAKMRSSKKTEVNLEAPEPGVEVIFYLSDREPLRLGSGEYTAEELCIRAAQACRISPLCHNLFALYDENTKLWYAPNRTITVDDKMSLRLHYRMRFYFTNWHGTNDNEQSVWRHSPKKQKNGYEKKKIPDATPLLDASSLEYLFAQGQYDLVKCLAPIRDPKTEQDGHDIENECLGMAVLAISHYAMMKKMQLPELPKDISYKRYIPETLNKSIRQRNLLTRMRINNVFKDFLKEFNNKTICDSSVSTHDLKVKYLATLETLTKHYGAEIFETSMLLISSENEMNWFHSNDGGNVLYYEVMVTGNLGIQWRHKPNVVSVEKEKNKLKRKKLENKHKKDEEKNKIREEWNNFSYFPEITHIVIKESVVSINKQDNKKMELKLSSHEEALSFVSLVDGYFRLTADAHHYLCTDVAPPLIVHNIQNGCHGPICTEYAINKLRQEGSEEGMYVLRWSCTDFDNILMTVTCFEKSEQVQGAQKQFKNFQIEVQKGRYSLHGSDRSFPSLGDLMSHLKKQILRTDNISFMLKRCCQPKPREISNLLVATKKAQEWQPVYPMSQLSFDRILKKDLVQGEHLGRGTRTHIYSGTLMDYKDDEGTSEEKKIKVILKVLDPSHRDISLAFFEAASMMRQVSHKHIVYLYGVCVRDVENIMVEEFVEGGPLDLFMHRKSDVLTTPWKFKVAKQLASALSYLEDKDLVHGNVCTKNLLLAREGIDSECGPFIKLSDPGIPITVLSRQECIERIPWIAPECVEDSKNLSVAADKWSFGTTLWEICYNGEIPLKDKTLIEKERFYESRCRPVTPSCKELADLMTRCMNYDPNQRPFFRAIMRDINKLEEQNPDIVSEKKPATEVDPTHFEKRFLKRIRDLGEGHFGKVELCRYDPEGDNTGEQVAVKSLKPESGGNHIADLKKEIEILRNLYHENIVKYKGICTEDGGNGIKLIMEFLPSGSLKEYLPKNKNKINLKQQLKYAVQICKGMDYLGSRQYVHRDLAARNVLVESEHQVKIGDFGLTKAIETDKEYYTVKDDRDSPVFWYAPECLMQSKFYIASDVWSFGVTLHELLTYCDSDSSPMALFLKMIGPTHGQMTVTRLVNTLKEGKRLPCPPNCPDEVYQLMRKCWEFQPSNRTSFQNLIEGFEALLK
# [3] = molecular target: Tyrosine-protein kinase JAK1 (Homo sapiens) (UniProt P23458); settings: at 1 µM
# [4] = molecular target: Tyrosine-protein kinase JAK2 (Homo sapiens) (UniProt O60674); settings: at 0.1 µM
# [5] = molecular target: Tyrosine-protein kinase JAK2 (Homo sapiens) (UniProt O60674); settings: at 1 µM
# [6] = molecular target: T2, Tyrosine-protein kinase JAK3 (Homo sapiens) (UniProt P52333); settings: at 0.1 µM
# T2 sequence (whole entry): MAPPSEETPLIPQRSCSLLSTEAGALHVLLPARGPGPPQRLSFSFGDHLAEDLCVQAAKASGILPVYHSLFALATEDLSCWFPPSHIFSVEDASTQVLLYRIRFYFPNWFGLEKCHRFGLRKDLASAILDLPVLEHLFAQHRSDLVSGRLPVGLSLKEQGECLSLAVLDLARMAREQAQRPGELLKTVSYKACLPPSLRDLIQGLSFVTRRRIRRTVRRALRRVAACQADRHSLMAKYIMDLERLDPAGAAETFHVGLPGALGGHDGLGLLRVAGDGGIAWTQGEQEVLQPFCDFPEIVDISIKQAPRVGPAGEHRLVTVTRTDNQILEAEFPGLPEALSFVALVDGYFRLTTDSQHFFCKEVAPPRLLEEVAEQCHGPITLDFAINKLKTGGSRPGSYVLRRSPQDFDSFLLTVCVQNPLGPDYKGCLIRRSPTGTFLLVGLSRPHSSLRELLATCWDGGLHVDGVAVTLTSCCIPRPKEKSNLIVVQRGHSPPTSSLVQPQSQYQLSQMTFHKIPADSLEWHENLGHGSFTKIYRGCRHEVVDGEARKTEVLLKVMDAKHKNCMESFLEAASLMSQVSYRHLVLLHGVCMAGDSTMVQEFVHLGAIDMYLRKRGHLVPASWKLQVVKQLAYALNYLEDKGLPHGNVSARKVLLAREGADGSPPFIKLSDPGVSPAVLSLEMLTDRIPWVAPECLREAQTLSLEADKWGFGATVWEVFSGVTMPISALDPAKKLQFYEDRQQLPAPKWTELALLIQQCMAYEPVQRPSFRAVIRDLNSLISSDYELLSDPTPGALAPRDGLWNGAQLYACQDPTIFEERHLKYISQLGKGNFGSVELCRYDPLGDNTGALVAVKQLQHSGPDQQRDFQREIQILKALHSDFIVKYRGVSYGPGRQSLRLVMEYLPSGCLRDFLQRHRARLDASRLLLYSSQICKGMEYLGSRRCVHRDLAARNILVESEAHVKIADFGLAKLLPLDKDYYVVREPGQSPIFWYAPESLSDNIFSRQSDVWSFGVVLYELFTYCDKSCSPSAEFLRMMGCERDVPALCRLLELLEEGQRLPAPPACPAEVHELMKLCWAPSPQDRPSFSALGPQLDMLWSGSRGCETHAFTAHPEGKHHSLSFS
# [7] = molecular target: T2, Tyrosine-protein kinase JAK3 (Homo sapiens); settings: at 1 µM
# [8] = molecular target: Vascular endothelial growth factor receptor 2 (Homo sapiens) (UniProt P35968); settings: at 0.1 µM
# Chain of Vascular endothelial growth factor receptor 2 (Homo sapiens) (P35968 whole entry): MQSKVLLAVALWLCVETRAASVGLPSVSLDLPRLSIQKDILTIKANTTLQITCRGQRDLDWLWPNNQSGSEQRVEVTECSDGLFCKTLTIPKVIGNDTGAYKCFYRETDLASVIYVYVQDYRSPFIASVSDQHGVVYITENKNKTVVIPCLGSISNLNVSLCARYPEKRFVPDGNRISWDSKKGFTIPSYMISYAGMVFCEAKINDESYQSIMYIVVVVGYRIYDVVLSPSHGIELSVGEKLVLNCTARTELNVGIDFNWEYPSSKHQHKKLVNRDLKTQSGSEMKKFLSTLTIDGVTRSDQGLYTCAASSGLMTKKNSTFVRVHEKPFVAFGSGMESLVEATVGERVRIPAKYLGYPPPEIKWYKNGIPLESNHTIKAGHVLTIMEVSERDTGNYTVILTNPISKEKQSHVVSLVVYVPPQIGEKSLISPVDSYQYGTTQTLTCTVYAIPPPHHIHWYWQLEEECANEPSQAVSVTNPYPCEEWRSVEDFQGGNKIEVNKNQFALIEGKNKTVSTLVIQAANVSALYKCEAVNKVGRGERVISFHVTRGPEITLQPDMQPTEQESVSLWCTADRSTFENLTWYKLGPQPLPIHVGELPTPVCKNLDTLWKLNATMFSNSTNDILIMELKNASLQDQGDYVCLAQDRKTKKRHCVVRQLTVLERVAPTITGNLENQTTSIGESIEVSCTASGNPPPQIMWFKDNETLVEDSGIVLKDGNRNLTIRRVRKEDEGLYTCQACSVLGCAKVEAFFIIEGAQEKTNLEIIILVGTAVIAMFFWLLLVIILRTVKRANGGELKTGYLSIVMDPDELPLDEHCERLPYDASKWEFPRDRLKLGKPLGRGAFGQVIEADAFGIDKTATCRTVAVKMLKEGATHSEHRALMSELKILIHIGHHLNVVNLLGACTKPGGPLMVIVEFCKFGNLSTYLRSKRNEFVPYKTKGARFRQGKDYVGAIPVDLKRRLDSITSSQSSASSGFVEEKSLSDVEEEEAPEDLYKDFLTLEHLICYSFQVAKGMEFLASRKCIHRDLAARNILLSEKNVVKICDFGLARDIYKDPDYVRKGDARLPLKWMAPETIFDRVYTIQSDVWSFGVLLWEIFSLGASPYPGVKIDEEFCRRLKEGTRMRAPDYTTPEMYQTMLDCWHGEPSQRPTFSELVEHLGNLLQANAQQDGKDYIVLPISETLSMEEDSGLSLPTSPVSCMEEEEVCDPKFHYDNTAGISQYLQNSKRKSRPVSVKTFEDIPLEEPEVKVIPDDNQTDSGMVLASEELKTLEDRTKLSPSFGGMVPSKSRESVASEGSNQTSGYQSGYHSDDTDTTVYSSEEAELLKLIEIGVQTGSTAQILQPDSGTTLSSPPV
# [9] = molecular target: Vascular endothelial growth factor receptor 2 (Homo sapiens) (UniProt P35968); settings: at 1 µM
# [10] = molecular target: Mast/stem cell growth factor receptor Kit (Homo sapiens) (UniProt P10721); settings: at 0.1 µM
# Chain of Mast/stem cell growth factor receptor Kit (Homo sapiens) (P10721 whole entry): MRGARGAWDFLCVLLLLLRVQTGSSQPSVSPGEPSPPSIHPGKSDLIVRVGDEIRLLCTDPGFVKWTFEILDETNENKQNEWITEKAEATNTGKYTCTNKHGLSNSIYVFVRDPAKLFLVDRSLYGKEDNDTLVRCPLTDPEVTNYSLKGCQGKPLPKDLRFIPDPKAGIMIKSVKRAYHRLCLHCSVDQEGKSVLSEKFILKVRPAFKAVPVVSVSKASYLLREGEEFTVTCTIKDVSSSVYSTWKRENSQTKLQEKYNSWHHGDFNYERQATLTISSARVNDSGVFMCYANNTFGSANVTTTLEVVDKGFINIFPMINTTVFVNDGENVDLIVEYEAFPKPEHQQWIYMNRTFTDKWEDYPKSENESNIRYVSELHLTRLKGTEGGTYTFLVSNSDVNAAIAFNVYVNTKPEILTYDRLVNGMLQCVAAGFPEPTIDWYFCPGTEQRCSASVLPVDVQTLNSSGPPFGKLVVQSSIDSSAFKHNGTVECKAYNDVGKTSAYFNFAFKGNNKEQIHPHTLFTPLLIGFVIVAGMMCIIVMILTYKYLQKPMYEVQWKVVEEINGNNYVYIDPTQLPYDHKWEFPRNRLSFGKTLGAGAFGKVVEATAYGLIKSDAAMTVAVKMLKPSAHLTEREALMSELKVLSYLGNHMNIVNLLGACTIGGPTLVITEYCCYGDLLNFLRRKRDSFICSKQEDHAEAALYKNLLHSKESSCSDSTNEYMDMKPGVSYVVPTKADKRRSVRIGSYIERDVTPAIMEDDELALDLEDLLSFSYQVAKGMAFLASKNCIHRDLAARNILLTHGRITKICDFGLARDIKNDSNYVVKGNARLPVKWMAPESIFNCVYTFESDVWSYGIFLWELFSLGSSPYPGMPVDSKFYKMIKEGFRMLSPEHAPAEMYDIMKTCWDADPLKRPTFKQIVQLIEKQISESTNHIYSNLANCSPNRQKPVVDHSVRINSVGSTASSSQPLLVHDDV
# [11] = molecular target: Mast/stem cell growth factor receptor Kit (Homo sapiens) (UniProt P10721); settings: at 1 µM
# [12] = tested on: Mast/stem cell growth factor receptor Kit (Homo sapiens), P10721 [D816V]; settings: at 0.1 µM
# Chain of Mast/stem cell growth factor receptor Kit (Homo sapiens), P10721 [D816V] (P10721 whole entry D816V): as the sequence (P10721 whole entry) above, with D816V counted along it
# [13] = tested on: Mast/stem cell growth factor receptor Kit (Homo sapiens), P10721 [D816V]; settings: at 1 µM
# [14] = tested on: Mast/stem cell growth factor receptor Kit (Homo sapiens), P10721 [T670I]; settings: at 0.1 µM
# Chain of Mast/stem cell growth factor receptor Kit (Homo sapiens), P10721 [T670I] (P10721 whole entry T670I): as the sequence (P10721 whole entry) above, with T670I counted along it
# [15] = tested on: Mast/stem cell growth factor receptor Kit (Homo sapiens), P10721 [T670I]; settings: at 1 µM
# [16] = tested on: Mast/stem cell growth factor receptor Kit (Homo sapiens), P10721 [V560G]; settings: at 0.1 µM
# Chain of Mast/stem cell growth factor receptor Kit (Homo sapiens), P10721 [V560G] (P10721 whole entry V560G): as the sequence (P10721 whole entry) above, with V560G counted along it
# [17] = tested on: Mast/stem cell growth factor receptor Kit (Homo sapiens), P10721 [V560G]; settings: at 1 µM
# [18] = molecular target: Tyrosine-protein kinase Lck (Homo sapiens) (UniProt P06239); settings: at 0.1 µM
# Chain of Tyrosine-protein kinase Lck (Homo sapiens) (P06239 2-509 limits assumed): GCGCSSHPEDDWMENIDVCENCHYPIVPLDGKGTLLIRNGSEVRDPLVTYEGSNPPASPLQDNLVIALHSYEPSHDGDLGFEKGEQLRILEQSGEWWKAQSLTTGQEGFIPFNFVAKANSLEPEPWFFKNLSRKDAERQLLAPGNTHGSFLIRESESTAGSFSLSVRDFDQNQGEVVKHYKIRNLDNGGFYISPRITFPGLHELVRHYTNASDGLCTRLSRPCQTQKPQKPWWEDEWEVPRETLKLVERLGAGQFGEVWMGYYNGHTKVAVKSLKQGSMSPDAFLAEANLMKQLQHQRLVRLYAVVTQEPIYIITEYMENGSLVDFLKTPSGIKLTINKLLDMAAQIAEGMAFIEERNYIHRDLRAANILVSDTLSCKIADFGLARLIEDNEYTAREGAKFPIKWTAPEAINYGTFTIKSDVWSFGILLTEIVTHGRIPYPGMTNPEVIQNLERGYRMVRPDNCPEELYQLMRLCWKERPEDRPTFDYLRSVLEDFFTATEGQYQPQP
# [19] = molecular target: Tyrosine-protein kinase Lck (Homo sapiens) (UniProt P06239); settings: at 1 µM
# [20] = molecular target: Leukocyte tyrosine kinase receptor (Homo sapiens) (UniProt P29376); settings: at 0.1 µM
# Chain of Leukocyte tyrosine kinase receptor (Homo sapiens) (P29376 whole entry): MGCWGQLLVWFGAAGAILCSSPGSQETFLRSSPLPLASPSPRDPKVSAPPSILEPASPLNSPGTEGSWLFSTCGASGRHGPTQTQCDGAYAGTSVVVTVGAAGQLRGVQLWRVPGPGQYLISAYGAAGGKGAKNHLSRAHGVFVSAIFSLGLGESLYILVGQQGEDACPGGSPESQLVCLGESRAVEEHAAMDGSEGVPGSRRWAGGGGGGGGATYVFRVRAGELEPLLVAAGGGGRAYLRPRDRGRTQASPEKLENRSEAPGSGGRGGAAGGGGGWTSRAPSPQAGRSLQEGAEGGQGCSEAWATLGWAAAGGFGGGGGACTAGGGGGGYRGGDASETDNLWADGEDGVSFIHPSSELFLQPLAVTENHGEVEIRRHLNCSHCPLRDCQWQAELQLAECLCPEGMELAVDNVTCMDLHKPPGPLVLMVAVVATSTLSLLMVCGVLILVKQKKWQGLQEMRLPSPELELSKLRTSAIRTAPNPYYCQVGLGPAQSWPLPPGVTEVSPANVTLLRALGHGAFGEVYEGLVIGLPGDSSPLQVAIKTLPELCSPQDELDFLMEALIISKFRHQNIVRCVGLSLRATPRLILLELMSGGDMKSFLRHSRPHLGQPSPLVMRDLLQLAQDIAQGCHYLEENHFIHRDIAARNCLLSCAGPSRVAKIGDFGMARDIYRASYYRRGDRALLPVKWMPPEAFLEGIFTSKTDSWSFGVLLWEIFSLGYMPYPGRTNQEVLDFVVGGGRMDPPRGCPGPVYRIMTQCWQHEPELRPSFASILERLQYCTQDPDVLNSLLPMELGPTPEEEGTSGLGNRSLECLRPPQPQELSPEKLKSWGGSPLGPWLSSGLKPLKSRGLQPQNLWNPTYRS
Structure (SMILES),inhibition [1] [%],inhibition [2] [%],inhibition [3] [%],inhibition [4] [%],inhibition [5] [%],inhibition [6] [%],inhibition [7] [%],inhibition [8] [%],inhibition [9] [%],inhibition [10] [%],inhibition [11] [%],inhibition [12] [%],inhibition [13] [%],inhibition [14] [%],inhibition [15] [%],inhibition [16] [%],inhibition [17] [%],inhibition [18] [%],inhibition [19] [%],inhibition [20] [%]
N#Cc1ccc(Oc2nccc(-c3c(-c4ccc(F)cc4)ncn3C3CCNCC3)n2)cc1,0.22,3.07,3.3,1.47,0.75,-3.92,1.56,3.95,4.78,6.17,6.19,2.91,2.36,3.26,4.72,-0.39,-1.19,3.86,6.11,4.74
c1ccc(Oc2ccc(Nc3ncc(-c4ccccc4)o3)cc2)cc1,2.13,0.76,3.56,1.66,1.65,-0.5,4.13,4.37,3.48,3.26,19.9,-0.64,-0.49,2.73,5.55,-0.1,5.53,2.67,2.2,1.67
NC(=O)Cc1ccccc1Oc1nccc(-c2c(-c3ccc(F)cc3)ncn2C2CCNCC2)n1,1,2.63,-2.73,0.56,-0.85,-1.1,0.74,1.89,3.48,1.71,0.35,0.95,-1.59,-0.35,-1.27,0.54,-3.43,1.45,1.06,3.35
Fc1ccc(-c2c(-c3ccncc3)nc3n2CCS3)cc1,-2.17,1.7,10.2,0.77,4.51,-3.51,2.02,5.2,9.29,3.82,9.55,0.48,4.72,2.05,3.53,-2.29,-3.6,-3.58,-1.31,3.49
CCC(=O)Nc1ccc(C)c(-c2ccc(C(=O)NCC3CC3)cc2)c1,-0.1,2.44,4.69,1.7,1.15,-1.95,-0.85,3.67,9.29,4.93,4.74,-1.54,5.31,2.5,3.87,-0.17,-1.72,2.57,5.27,4.98
COc1cc2ncn(-c3cc(OCc4cccs4)c(C(N)=O)s3)c2cc1OC,2.34,9.11,19.9,1.45,1.19,-2.77,-0.29,14.1,50.5,1.96,11.7,-0.06,3.94,1.45,7.04,1.25,4.05,-0.61,13.8,1.76
FC(F)(F)c1cccc(Nc2nccc(-c3cnn4nc(-c5ccccc5)ccc34)n2)c1,3.33,-0.86,0.5,-0.15,0.22,-1.84,-0.12,0.05,6.02,5.78,37.3,1.06,0.54,1.8,5.77,-2.09,1.67,1.68,2.24,0.59
COC(=O)Nc1nc2ccc(Sc3ccc(NC(=O)Nc4cc(C(F)(F)F)ccc4F)cc3)cc2[nH]1,0.87,0.69,-4.92,32.5,2.1,-1.15,2.49,–,–,1.63,43.9,-2.14,5.31,-0.05,30,2.79,27.3,5.45,34.7,-0.1
COc1cccc(/C=N/Nc2ncnc3c2cnn3-c2cccc(OC)c2)c1,0.34,1.61,4.23,3.55,5.22,-1.99,-2.7,5.88,11.2,6.67,6.76,2.28,4.96,1.91,4.1,3.55,0.61,2.18,8.97,5
Cc1nnc(-c2ccc(C)c(-c3ccc(C(=O)NCc4ccc(Cl)cc4)cc3)c2)o1,-2.86,4.61,16.9,1.06,1.06,-4.26,-4.85,4.61,5.62,4.95,3.81,4.88,1.51,2.49,7.38,-1.65,-1.05,-2.94,-1.25,1.83
Nc1nccc(-c2c(-c3ccc(F)cc3)ncn2C2CCC(O)CC2)n1 (stereo not drawn),0.63,-6.08,-2.41,-0.54,-0.27,1.29,2.69,2.29,17.2,-1.79,17.1,-2.57,1.44,-0.22,-0.69,1.44,5.14,3.6,29.2,-1.37
